{"source": "PubChem BioAssay (Tox21)", "note": "Records with an inconclusive call do not appear. Entries that show only a call come without a potency. Values without a mark were called inactive. The source made the active and inactive calls. The call rests on the fitted dose curve; in most records, active means well fitted cell-killing curve with a large enough effect in the repeat runs; inconclusive means weak or mixed curves; inactive means no such curve, though single readings can be large or run the other way. Potency means the concentration at half of the fitted maximal effect."}
{"assay": "qHTS assay for identifying genotoxic compounds that show differential cytotoxicity against isogenic chicken DT40 cell lines with known DNA damage response pathways - Rad54/Ku70 mutant cell line (AID 743015); further: nearly all actives have a fitted effect of over 60% in size", "details": "DT40 Rad54/Ku70 mutant viability, CellTiter-Glo, 40 h; series mostly up to 66.8 µM", "description": "National Center for Advancing Translational Sciences [NCATS]\nNIH Chemical Genomics Center [NCGC]\nU.S. Environmental Protection Agency [EPA]\nNational Institutes of Environmental Health Sciences [NIEHS]\nNational Toxicology Program [NTP]\nU.S. Food and Drug Administration [FDA]\nDNA repair pathways play a critical role in cellular homeostasis by repairing DNA damage induced by endogenous processes and xenobiotics. Isogenic chicken DT40 cell lines deficient in different DNA repair pathways can be used to identify genotoxic compounds and aid in characterizing the nature of the DNA damage induced. Two DNA repair-deficient cell lines with disrupted genes, Rad54/Ku70 or Rev3, were used to screen the Tox21 10K compound library. Possible genotoxicity was based on the presence of a significant increase in cytotoxicity in one or more of the DNA repair-deficient cell lines compared to that observed in the parental DNA repair-proficient cell line. CellTiter Glo viability assay (Promega, Madison, WI) was used to measure cell viability in these cells after compound treatment. This assay includes the data from the Rad54/Ku70 mutant cell line.\nTox21 Assay Protocol Summary:\n300 DT40 mutant cells in 5 uL/well were dispensed into white, solid-bottom 1536-well plates using a Multidrop Combi (ThermoFisher Scientific, Waltham, MA) dispenser. After the assay plates were incubated at 37 C/5% CO2 for approximately 0.5 hour, 23 nL of compounds dissolved in DMSO, positive controls or DMSO only was transferred into the assay plate by a pintool work station (Kalypsys, San Diego, CA). The assay plates were incubated at 37 C/5% CO2 for 40 hours. After 5 uL per well of CellTiter-Glo reagent was added into each well of the assay plates, the plates were incubated for 30 min at room temperature and the luminescence intensity of the plates was measured using a ViewLux (PerkinElmer, Shelton, CT) plate reader."}
{"smiles": "CCNc1nc(NC(C)C(C)C)nc(SC)n1", "note": "(stereo not given)", "Potency": "61.1 µM (active)"}
{"smiles": "Oc1ccc2[nH]cc(CCCCN3CC=C(c4ccccc4)CC3)c2c1", "Potency": "7.5 µM (active)"}
{"smiles": "CN/C(=N\\[N+](=O)[O-])NCc1cnc(Cl)s1", "Potency": "inactive"}
{"smiles": "CSC(=O)c1c(C(F)F)nc(C(F)(F)F)c(C(=O)SC)c1CC(C)C", "Potency": "30.5 µM (active)"}
{"smiles": "CCOP(=S)(OCC)Oc1cc(C)nc(N(CC)CC)n1", "Potency": "27.3 µM (active)"}
{"smiles": "N#CC(C#N)=NNc1cccc(Cl)c1", "Potency": "2.43 µM (active)"}
{"smiles": "CCCCCCC[CH2][Sn]([Cl])([Cl])[CH2]CCCCCCC", "Potency": "inactive"}
{"smiles": "ClSC(Cl)(Cl)Cl", "Potency": "inactive"}
{"smiles": "Brc1ccc(Oc2ccc(Br)cc2Br)c(Br)c1", "Potency": "inactive"}
{"smiles": "O=C(Nc1ccc(F)cc1F)c1cccnc1Oc1cccc(C(F)(F)F)c1", "Potency": "inactive"}
{"smiles": "CC(Cc1ccc(OCC(=O)O)cc1)NCC(O)c1csc(C(F)(F)F)n1", "note": "(stereo not given)", "Potency": "inactive"}
{"smiles": "COCCC#N", "Potency": "inactive"}
{"smiles": "CC(O)C(=O)[O][Hg][c]1ccccc1", "note": "(stereo not given)", "Potency": "0.154 µM (active)"}
{"smiles": "Cc1ccn2nc(S(=O)(=O)Nc3c(F)cccc3F)nc2n1", "Potency": "inactive"}
{"smiles": "CNC(=O)O/N=C(\\C)C(C)S(C)(=O)=O", "note": "(stereo not given)", "Potency": "inactive"}
{"smiles": "CCc1cccc(C)c1N(C(=O)CCl)[C@@H](C)COC", "Potency": "30.6 µM (active)"}
{"smiles": "Oc1cccc(Cl)c1Cl", "Potency": "inactive"}
{"smiles": "O=S(=O)(O)F", "Potency": "inactive"}
{"smiles": "CCCCCCCc1ccc(O)cc1", "Potency": "19.3 µM (active)"}
{"smiles": "NC(=O)C(Cl)Cl", "Potency": "inactive"}
{"smiles": "Nc1cc(Cl)ccc1Cl", "Potency": "inactive"}
{"smiles": "[Cl-].[Cl-].[Cl-].[Yb+3]", "Potency": "inactive"}
{"smiles": "CCCCn1cc[n+](C)c1", "note": "(tested in a mixture with another compound)", "Potency": "inactive"}
{"smiles": "CC(C)Br", "Potency": "inactive"}
{"smiles": "Cc1cccc(Cc2cnc[nH]2)c1C", "Potency": "inactive"}
{"smiles": "O=[N+]([O-])c1cccc2cccc([N+](=O)[O-])c12", "Potency": "61.4 µM (active)"}
{"smiles": "Clc1c(Cl)c(Cl)c(Cl)c(Cl)c1Cl", "activity change, negative = cytotoxicity": "-2.7% [at 8.55 µM]"}
{"smiles": "C#CCC1=C(C)C(OC(=O)C2C(C=C(C)C)C2(C)C)CC1=O", "note": "(stereo not given)", "Potency": "30.4 µM (active)"}
{"smiles": "COC(=O)c1cc(Oc2ccc(Cl)cc2Cl)ccc1[N+](=O)[O-]", "Potency": "24.3 µM (active)"}
{"smiles": "CCOP(=O)(Sc1ccccc1)Sc1ccccc1", "Potency": "inactive"}
{"smiles": "ClC1=C(Cl)[C@]2(Cl)[C@@H]3[C@H]4C[C@H]([C@@H]5O[C@H]45)[C@@H]3[C@@]1(Cl)C2(Cl)Cl", "Potency": "17.2 µM (active)"}
{"smiles": "[Cl-].[Cl-].[Sn+2]", "Potency": "inactive"}
{"smiles": "CCO/N=C(\\CC)C1=C(O)CC(c2c(C)cc(C)cc2C)CC1=O", "note": "(stereo not given)", "Potency": "62.5 µM (active)"}
{"smiles": "CC(=O)[O][Sn]([c]1ccccc1)([c]1ccccc1)[c]1ccccc1", "Potency": "0.172 µM (active)"}
{"smiles": "O=C(O)[C@H](O)[C@@H](O)C(=O)O", "Potency": "inactive"}
{"smiles": "ClC(Cl)C(Cl)(Cl)Cl", "Potency": "inactive"}
{"smiles": "CC(=O)[O-].CC(=O)[O-].[Co+2]", "Potency": "inactive"}
{"smiles": "CSC(C)(C)/C=N/O", "Potency": "inactive"}
{"smiles": "C#CCO", "Potency": "inactive"}
{"smiles": "CSSC", "Potency": "inactive"}
